Assay results as given in PubChem BioAssay (NCATS).
Inconclusive results are not listed. Entries that show only a call come without a potency. Active and inactive are the calls of the source. Calls come from the whole dose curve; as a rule, active = well fitted inhibition curve with a large enough effect; inconclusive = small, poorly fitted or top-dose-only effect; inactive = flat fitted curve, though single readings scatter. Where a SMILES comes first, the peptide text is derived from it. Bridges are numbered along the chain shown (N, C = ends). [ ]: non-standard residue; d: D form. The star is where a group is joined. X2 = CC[C@H](C)CCCCC(=O)*; Dab = NCC[C@H](N)C(=O)O

Each compound was assayed against Voltage-gated inwardly rectifying potassium channel KCNH2 (Homo sapiens) (UniProt Q12809) (assay: qHTS Assay for Small Molecule Inhibitors of the Human hERG Channel Activity (AID 588834;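 note: lower thallium flux fluorescence means stronger hERG block; nearly all actives have a fitted effect of over 50% in size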)). Conditions: U2OS BacMam hERG, FluxOR thallium flux fluorescence; series mostly up to 46.1 µM.
Voltage-gated inwardly rectifying potassium channel KCNH2 (Homo sapiens), sequence (Q12809 whole entry, looked up): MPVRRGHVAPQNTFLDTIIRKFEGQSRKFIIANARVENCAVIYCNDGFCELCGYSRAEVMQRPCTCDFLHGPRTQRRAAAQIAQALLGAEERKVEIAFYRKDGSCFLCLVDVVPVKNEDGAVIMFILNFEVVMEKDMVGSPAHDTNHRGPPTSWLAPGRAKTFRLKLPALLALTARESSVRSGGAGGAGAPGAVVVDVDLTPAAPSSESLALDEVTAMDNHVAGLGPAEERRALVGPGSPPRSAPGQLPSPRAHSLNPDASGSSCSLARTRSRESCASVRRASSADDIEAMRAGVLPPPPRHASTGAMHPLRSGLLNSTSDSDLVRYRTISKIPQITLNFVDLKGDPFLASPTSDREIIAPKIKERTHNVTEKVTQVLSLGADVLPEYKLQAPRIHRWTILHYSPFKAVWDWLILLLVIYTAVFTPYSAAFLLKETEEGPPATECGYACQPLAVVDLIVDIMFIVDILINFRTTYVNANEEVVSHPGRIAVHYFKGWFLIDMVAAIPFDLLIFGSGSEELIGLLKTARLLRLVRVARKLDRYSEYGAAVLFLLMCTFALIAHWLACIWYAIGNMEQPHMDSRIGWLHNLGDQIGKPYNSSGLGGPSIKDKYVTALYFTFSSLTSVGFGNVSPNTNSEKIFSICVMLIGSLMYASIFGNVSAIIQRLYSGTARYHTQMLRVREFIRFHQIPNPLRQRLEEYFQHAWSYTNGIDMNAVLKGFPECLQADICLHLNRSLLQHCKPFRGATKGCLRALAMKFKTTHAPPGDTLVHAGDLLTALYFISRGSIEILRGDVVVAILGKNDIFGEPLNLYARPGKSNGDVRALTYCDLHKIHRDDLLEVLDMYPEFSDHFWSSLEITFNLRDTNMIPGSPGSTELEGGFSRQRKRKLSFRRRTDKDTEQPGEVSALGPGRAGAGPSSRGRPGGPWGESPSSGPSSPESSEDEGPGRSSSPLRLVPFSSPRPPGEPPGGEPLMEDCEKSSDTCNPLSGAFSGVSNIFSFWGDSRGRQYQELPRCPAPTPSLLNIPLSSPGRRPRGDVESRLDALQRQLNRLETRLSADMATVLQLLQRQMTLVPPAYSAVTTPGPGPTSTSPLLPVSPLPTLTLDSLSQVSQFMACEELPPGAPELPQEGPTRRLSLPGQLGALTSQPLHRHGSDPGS
Procedure, shortened: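 In hERG-transduced U2OS cells, dye-loaded for 1 hr at room temperature in dark, test compounds incubated 10 min at 37 °C before thallium stimulation. AC50 values derived by Hill modelling of concentration-response.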
Potency is the fitted concentration of half-maximal effect.

| Compound | Potency |
| --- | --- |
| CN[C@H](CC(C)C)C(=O)N[C@H]1C(=O)N[C@@H](CC(N)=O)C(=O)N[C@H]2C(=O)N[C@H]3C(=O)N[C@H](C(=O)N[C@@H](C(=O)O)c4cc(O)cc(O)c4-c4cc3ccc4O)[C@H](O)c3ccc(c(Cl)c3)Oc3cc2cc(c3O[C@@H]2O[C@H](CO)[C@@H](O)[C@H](O)[C@H]2O[C@H]2C[C@](C)(N)C(O)[C@H](C)O2)Oc2ccc(cc2Cl)[C@H]1O (stereo not given in full) | inactive |
| CCC(=O)OC(OP(=O)(CCCCc1ccccc1)CC(=O)N1C[C@H](C2CCCCC2)C[C@H]1C(=O)O)C(C)C (stereo not given in full) | inactive |
| CN(C)CCC(O)(c1ccccc1)c1ccccc1Cl (stereo not given) | 3.16 µM (active) |
| CC[C@H](C)CCCCC(=O)N[C@@H](CCN)C(=O)N[C@H](C(=O)N[C@@H](CCN)C(=O)N[C@H]1CCNC(=O)[C@@H]([C@H](C)O)NC(=O)[C@H](CCN)NC(=O)[C@H](CCN)NC(=O)[C@H](CC(C)C)NC(=O)[C@@H](CC(C)C)NC(=O)[C@H](CCN)NC1=O)[C@@H](C)O (X2-[Dab]T[Dab][Dab][Dab][dL]L[Dab][Dab][dT]; lactam 4-C) | inactive |
| CO[C@H]1C[C@H](O[C@H]2[C@H](C)[C@@H](O[C@@H]3O[C@H](C)C[C@H](N(C)C)[C@H]3O)[C@@H](C)C[C@]3(CO3)C(=O)[C@H](C)[C@@H](O)[C@@H](C)[C@@H](C)OC(=O)[C@@H]2C)O[C@@H](C)[C@@H]1O | inactive |
| C=C1CC[C@H](O)CC1=C/C=C1\CCC[C@]2(C)[C@@H]([C@H](C)/C=C/[C@H](C)C(C)C)CC[C@@H]12 | inactive |
| OCCN1CCN(CC/C=C2/c3ccccc3Sc3ccc(Cl)cc32)CC1 | 1.58 µM (active) |
| CO/N=C(\C(=O)N[C@@H]1C(=O)N2C(C(=O)[O-])=C(C[n+]3ccc(N)n3CCO)CS[C@H]12)c1csc(N)n1 | inactive |
| Cc1c(N)nc([C@H](CC(N)=O)NC[C@H](N)C(N)=O)nc1C(=O)N[C@H](C(=O)N[C@H](C)[C@@H](O)[C@H](C)C(=O)N[C@H](C(=O)NCCc1nc(-c2nc(C(=O)NCCCCN=C(N)N)cs2)cs1)[C@@H](C)O)[C@@H](O[C@@H]1O[C@@H](CO)[C@@H](O)[C@H](O)[C@@H]1O[C@H]1O[C@H](CO)[C@@H](O)[C@H](OC(N)=O)[C@@H]1O)c1cnc[nH]1 | inactive |
| CCN(CC)C(=O)[C@]1(c2ccccc2)C[C@@H]1CN | inactive |
| CC(=C\c1ccccc1)/C=C1/SC(=S)N(CC(=O)O)C1=O | inactive |
| OC[C@H]1O[C@@H](O[C@H]2[C@H](O)[C@@H](O)[C@H](O)O[C@@H]2CO)[C@H](O)[C@@H](O)[C@@H]1O | inactive |
| CC(=O)OCC1=C(C(=O)O)N2C(=O)[C@@H](NC(=O)Cc3ccccc3)[C@H]2SC1 | inactive |
| CCN(CC)CCOCCOC(=O)C(CC)(CC)c1ccccc1 | 14.1 µM (active) |
| NC[C@H]1O[C@H](O[C@H]2[C@H](O)[C@@H](O[C@H]3O[C@H](CO)[C@@H](O)[C@H](N)[C@H]3O)[C@H](N)C[C@@H]2N)[C@H](O)[C@@H](O)[C@@H]1O | inactive |
| CC(C)(C)NCC(O)c1ccc(O)c(CO)n1 (stereo not given) | inactive |
| C=Cc1c(C)c2cc3nc(cc4[nH]c(cc5nc(cc1[nH]2)C(C)=C5CCC(=O)OC)c(CCC(=O)O)c4C)[C@@]1(C)C3=CC=C(C(=O)OC)[C@H]1C(=O)OC | inactive |
| NC[C@@H]1O[C@H](O[C@H]2[C@@H](O)[C@H](O[C@@H]3[C@@H](O)[C@H](N)C[C@H](N)[C@H]3O[C@H]3O[C@H](CO)[C@@H](O)[C@H](O)[C@H]3N)O[C@@H]2CO)[C@H](N)[C@@H](O)[C@@H]1O | inactive |
| H-RKDVY-OH | inactive |
| NS(=O)(=O)c1cc2c(cc1Cl)NC(Cc1ccccc1)NS2(=O)=O (stereo not given) | inactive |
| CC(C)C[C@@H](NC(=O)[C@@H](O)[C@H](N)Cc1ccccc1)C(=O)O | inactive |
| OC[C@H]1OC([S-])[C@H](O)[C@@H](O)[C@@H]1O.[Au+] (stereo not given in full) | inactive |
| C=CC[N@@+]12CC[C@@]34c5ccccc5N5/C=C6/[C@H]7C[C@H]8[C@@]9(CC[N@@+]8(CC=C)C/C7=C/CO)c7ccccc7N(/C=C(/[C@@H](C[C@@H]31)/C(=C\CO)C2)[C@H]54)[C@@H]69 | inactive |
| O=C(O)[C@@H]1C[C@H](CP(=O)(O)O)CCN1 | inactive |
| CCCCCCCCCCCCCCCCCCOCC(COP(=O)([O-])OCC[N+](C)(C)C)OC (stereo not given) | inactive |
